Reference: PubChem BioAssay (NCATS)
Records with an inconclusive call do not appear. A call without a number means that no potency is given here. Unmarked numbers belong to inactive results. Active and inactive are the calls of the source. Calls follow the shape of the dose curve; as a rule, active = well fitted inhibition curve with a large enough effect; inconclusive = small, poorly fitted or top-dose-only effect; inactive = flat fitted curve, though single readings scatter.

Key:
[1] = qHTS profiling for inhibitors of Plasmodium falciparum proliferation (AID 504749); also: nearly all actives have a fitted effect of over 60% in size; details: P. falciparum in erythrocytes, SYBR Green DNA, 72 h
In short: (§1)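 In a 72 h erythrocytic culture (37 C, humidified, 5% CO2) at 2.5% hematocrit and 0.3% starting parasitemia, compounds were tested; SYBR Green I in detergent lysis buffer stained parasite DNA overnight.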

3D7 = assay: as above; details: P. falciparum in erythrocytes, SYBR Green DNA, 72 h; series mostly up to 28.7 µM
In short: as §1

7G8 = assay: as above; details: P. falciparum in erythrocytes, SYBR Green DNA, 72 h; series mostly up to 28.7 µM
In short: as §1

AA1029 = assay: as above; details: P. falciparum in erythrocytes, SYBR Green DNA, 72 h; series mostly up to 28.7 µM
In short: as §1

AS120 = assay: as above; details: P. falciparum in erythrocytes, SYBR Green DNA, 72 h; series mostly up to 28.7 µM
In short: as §1

ATS189 = assay: as above; details: P. falciparum in erythrocytes, SYBR Green DNA, 72 h; series mostly up to 28.7 µM
In short: as §1

ATS95 = assay: as above; details: P. falciparum in erythrocytes, SYBR Green DNA, 72 h; series mostly up to 28.7 µM
In short: as §1

C2A = assay: as above; details: P. falciparum in erythrocytes, SYBR Green DNA, 72 h; series mostly up to 28.7 µM
In short: as §1

CP185 = assay: as above; details: P. falciparum in erythrocytes, SYBR Green DNA, 72 h; series mostly up to 28.7 µM
In short: as §1

[2] = at 28.7 µM (top of the series), parasite line A
[3] = at 28.7 µM (top of the series), parasite line B
[4] = at 12.8 µM (top of the series), parasite line A
[5] = at 12.8 µM (top of the series), parasite line B
Potency is read from the fitted curve at half-maximal effect.

Row | SMILES | activity, negative = inhibition [1, 2] | activity, negative = inhibition [1, 3] | Potency (3D7) | Potency (7G8) | Potency (AA1029) | Potency (AS120) | Potency (ATS189) | Potency (ATS95) | Potency (C2A) | Potency (CP185) | Potency ([1]; parasite line A) | Potency ([1]; parasite line B) | activity, negative = inhibition [1, 4] | activity, negative = inhibition [1, 5]
1 | CC(=O)Nc1ccc(OCC(O)CNC(C)C)cc1 (stereo not given) | 13.4% | 11.8% | inactive | inactive | inactive | inactive | inactive | inactive | inactive | inactive | – | – | – | –
2 | CCCCCCCCNC(C)C(O)c1ccc(SC(C)C)cc1 (stereo not given) | – | – | 794 nM (active) | 100 nM (active) | 1000 nM (active) | 891 nM (active) | 631 nM (active) | 1260 nM (active) | 891 nM (active) | 891 nM (active) | 1260 nM (active) | 562 nM (active) | – | –
3 | CC(=O)Nc1ccc(S(=O)(=O)Nc2ccc([N+](=O)[O-])cc2)cc1 | -0.674% | 0.755% | inactive | inactive | inactive | inactive | inactive | inactive | inactive | inactive | – | – | – | –
4 | CC(C)Cn1cnc2c1c(=O)n(C)c(=O)n2C | -14.6% | 1.13% | inactive | inactive | inactive | inactive | inactive | inactive | inactive | inactive | – | – | – | –
5 | COc1cc(C)nc(-n2nc(C)cc2OC)n1 | – | – | inactive | inactive | inactive | inactive | inactive | inactive | inactive | inactive | – | – | 3.73% | -3.99%
6 | CC(C)(C)NC[C@H](O)COc1cccc2c1CCCC2=O | – | – | inactive | inactive | inactive | inactive | inactive | inactive | inactive | inactive | – | – | 5.04% | 7.33%
7 | Nc1ccc(S(=O)(=O)NCc2ccccc2)cc1 | 4.25% | 6.29% | inactive | inactive | inactive | inactive | inactive | inactive | inactive | inactive | – | – | – | –
8 | COc1ccccc1N1CCN(CCCCNC(=O)c2ccc(-c3ccc(C(C)=O)cc3)cc2)CC1 | 15.8% | 20.5% | inactive | 12600 nM (active) | inactive | inactive | inactive | inactive | inactive | inactive | – | – | – | –
9 | Cc1ncc(CO)c(C=O)c1O | 0.609% | 9.9% | inactive | inactive | inactive | inactive | inactive | inactive | inactive | inactive | – | – | – | –
10 | Cc1ccccc1OCC(O)CO (stereo not given) | 13.7% | 2.74% | inactive | inactive | inactive | inactive | inactive | inactive | inactive | inactive | – | – | – | –
11 | NC(=O)c1ccccc1O | 4.99% | 15.1% | inactive | inactive | inactive | inactive | inactive | inactive | inactive | inactive | – | – | – | –
12 | O=C(O)C1(C(=O)O)CCC1.[NH2-].[NH2-].[Pt+2] | -5.41% | -0.756% | inactive | 14100 nM (active) | inactive | inactive | inactive | inactive | inactive | inactive | – | – | – | –
13 | CCOC(=O)c1ccc(N)cc1 | – | – | inactive | inactive | inactive | inactive | inactive | inactive | inactive | inactive | – | – | 6.05% | 7.01%
14 | CCCCC(CC)COC(=O)c1ccc(N(C)C)cc1 (stereo not given) | 7.25% | -4.81% | inactive | inactive | inactive | inactive | inactive | inactive | inactive | inactive | – | – | – | –
15 | CCc1oc2ccccc2c1C(=O)c1cc(I)c(O)c(I)c1 | -1.64% | -5.21% | inactive | inactive | inactive | inactive | inactive | inactive | inactive | inactive | – | – | – | –
16 | CCCN(CCC)S(=O)(=O)c1ccc(C(=O)O)cc1 | 12.1% | 6% | inactive | inactive | inactive | inactive | inactive | inactive | inactive | inactive | – | – | – | –
17 | Cc1cccc(C)c1NC(=O)CN1CCCCCC1 | 14.8% | 4.72% | inactive | inactive | inactive | inactive | inactive | inactive | inactive | inactive | – | – | – | –
18 | OC[C@H]1O[C@@H]2O[C@H]3[C@H](O)[C@@H](O)[C@@H](O[C@H]4[C@H](O)[C@@H](O)[C@@H](O[C@H]5[C@H](O)[C@@H](O)[C@@H](O[C@H]6[C@H](O)[C@@H](O)[C@@H](O[C@H]7[C@H](O)[C@@H](O)[C@@H](O[C@H]8[C@H](O)[C@@H](O)[C@@H](O[C@H]1[C@H](O)[C@H]2O)O[C@@H]8CO)O[C@@H]7CO)O[C@@H]6CO)O[C@@H]5CO)O[C@@H]4CO)O[C@@H]3CO | 8.7% | 8.53% | inactive | inactive | inactive | inactive | inactive | inactive | inactive | inactive | – | – | – | –
19 | CCN(CC)CCNc1ccc(CO)c2sc3ccccc3c(=O)c12 | – | – | 2000 nM (active) | 2000 nM (active) | 2240 nM (active) | 1000 nM (active) | 794 nM (active) | 2000 nM (active) | 794 nM (active) | 1000 nM (active) | 1780 nM (active) | 3550 nM (active) | – | –
